These results are taken from PubChem BioAssay (NCI).

This is part of a sample that, as a whole, favours compounds with a hit. Of some 83,000 tested, about 20% had one in any assay.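 Values shown are percent growth following 48 h exposure of cells in 96-well plates to a single concentration of compound; below 10 was considered active.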 A number with no mark means an inactive call. Activity calls are given as the source filed them.

Experiment in all cases: NCI-60 one-dose screen, 48 h (100 = growth as untreated, 0 = no growth, -100 = all killed)
Conditions in all cases: 10 µM unless noted

The test system of assay [1] is RPMI-8226 leukemia.
The subject of assay [2] is OVCAR-8 ovarian.
Assay [3] concerns OVCAR-5 ovarian.
The test system of assay [4] is OVCAR-4 ovarian.
Assay [5] relates to SK-OV-3 ovarian.
In assay [6] the test system is IGROV1 ovarian.
Assay [7] has as its system OVCAR-3 ovarian.
Assay [8] has as its system HS 578T breast.
Assay [9] deals with NCI/ADR-RES ovarian.
The test system of assay [10] is T-47D breast.
The subject of assay [11] is BT-549 breast.
For assay [12], the system named is MDA-MB-435 melanoma.
Assay [13] deals with SW-620 colon.
Assay [14] concerns MCF7 breast.
The subject of assay [15] is HCT-116 colon.
The subject of assay [16] is KM12 colon.
For assay [17], the system named is HCC-2998 colon.

Take `Cc1nnc(Nc2ccc(NC(=O)Nc3ccc(Cl)cc3)cc2)c2ccccc12`: the growth in assay [1] was -11.9% (active); in assay [2] it was 31.4%; in [3], 72.8%; in assay [4] it was 42.6%; in assay [5], 66.4%; in assay [6] it was 62%. For the same compound, the growth was 44.4% in [7]; 3.43% (active) in assay [8]; 45.1% in [9]; 8.43% (active) in assay [10]; 11.4% in assay [11]; -40% (active) in assay [12]. The growth in assay [13] is 20.3%; in assay [14], 24.9%; in assay [15], 7.67% (active); in [16], 14.1%.
`COC(=O)CCC1=C(C)/C(=C/c2[nH]c(-c3ccc[nH]3)cc2OC)N=C1C`: the growth is -57% (active) in [1]; 10% in assay [2]; 35% in assay [3]; 23.4% in [4]; 40% in [5]; 25.9% in [6]. Moreover, the growth in assay [7] is -56.9% (active); in [8], 1.28% (active); in assay [9] it was 14.8%; in assay [10], -36% (active); in assay [11], 14.3%; in [12], -13.5% (active). In addition, the growth in [13] is 8.99% (active); in [14] it was 1.82% (active); in assay [15], -61.8% (active); in [17], 9.8% (active); in assay [16] it was 5.49% (active).
As for `CCCCCCCCCCCCNc1ncnc2[nH]ncc12`, the growth in [1] was 63%; in assay [2], 77.3%; in assay [3], 90.6%; in [4], 77.8%; in [5], 105%; in assay [6], 92.8%. In addition, the growth in assay [7] was 79.5%; in assay [8], 92.4%; in [9], 83.8%; in assay [10], 62.8%; in assay [11], 62.9%; in assay [12], 71.7%. Also, the growth in [13] was 83.1%; in assay [14], 59%; in assay [15], 53.3%; in assay [16], 79.2%.
For the compound `O=C1/C(=C/c2ccc([N+](=O)[O-])s2)Oc2ccc(Br)cc21`, the growth in assay [1] is -6.04% (active); in assay [2] it was -6.92% (active); in assay [3], -66.8% (active); in assay [4] it was -75.8% (active); in [5], -34.3% (active); in [6], -45.9% (active). Further, the growth in assay [7] was -65.3% (active); in [8] it was 16.2%; in assay [9], -31.2% (active); in [10] it was -55.7% (active); in assay [11], -46.2% (active); in [12], -69.5% (active). The growth is -63.5% (active) in [13]; -25.2% (active) in assay [14]; -71.5% (active) in assay [15]; -79.9% (active) in [17]; -51.3% (active) in [16].
With `C[N+]1(CCC[N+]2(C)C[C@@H]3[C@H](C2)[C@@H]2C=C[C@H]3C2)CCOCC1` (stereo partly specified), the growth was 106% in assay [1]; 104% in assay [2]; 88.9% in assay [3]; 112% in assay [4]; 99.3% in assay [5]; 103% in assay [6]. The growth in assay [7] is 116%; in assay [8], 111%; in assay [9], 107%; in [10], 109%; in assay [11] it was 103%; in assay [12] it was 113%. Also, the growth in assay [13] is 106%; in assay [14], 107%; in [15] it was 105%; in [17], 112%; in assay [16], 108%.
Take `CCN(CC)CCNc1ccc(Cl)cc1Cl`: the growth in [1] was 109%; in [2] it was 98.2%; in assay [3], 124%; in assay [4], 117%; in assay [5], 92.5%; in [6] it was 110%. Further, the growth is 109% in assay [7]; 108% in assay [8]; 103% in assay [9]; 98.6% in assay [10]; 106% in assay [11]; 111% in assay [12]. Also, the growth in assay [13] is 104%; in [14], 107%; in [15], 96.8%; in assay [17], 97.4%; in assay [16] it was 110%.
For the compound `Nc1nc(SCC2(CCl)COC2)c2[nH]cnc2n1`, the growth in assay [1] is 96.4%; in assay [2], 95.8%; in assay [3], 100%; in assay [4] it was 86.8%; in [5], 92.9%; in assay [6], 101%. For the same compound, the growth in assay [7] was 109%; in assay [8] it was 89.4%; in [9] it was 109%; in assay [10] it was 100%; in assay [11], 91.2%; in assay [12], 107%. Besides, the growth in [13] is 99.8%; in assay [14], 86.4%; in [15], 105%; in assay [16], 108%.
With `COc1ccc(-c2cnnn2-c2cc(OC)c3c(c2)OCO3)cc1`, the growth was 9.18% (active) in assay [1]; 13.1% in [2]; 45.1% in assay [3]; 64.7% in [4]; -1.59% (active) in assay [5]; 17.9% in [6]. The growth in [7] is -37.5% (active); in assay [8] it was 5.54% (active); in assay [9], 12.1%; in [10] it was 50.3%; in assay [11], 34.8%; in assay [12], -57.5% (active). In addition, the growth in [13] is 26.5%; in [14], 17.8%; in [15] it was 13.6%; in assay [16], 11.8%.
With `Clc1nc(Cl)c2ncn(-c3ccccc3)c2n1`, the growth in assay [1] is 108%; in assay [2], 51.4%; in assay [3], 102%; in assay [4] it was 68.9%; in [5] it was 88.4%; in [6], -48.8% (active). The growth in [7] was 54.9%; in assay [8], 12.4%; in [9], 92.6%; in assay [10], 50.6%; in assay [11], 86.2%; in assay [12] it was 64.5%. In addition, the growth is 36.5% in assay [13]; 54.8% in [14]; 32.1% in assay [15]; 100% in [17]; 79.5% in [16].
For `CCC(C)CC(C)C(=O)c1c(O)ccn(OC)c1=O` (stereo unspecified), the growth in [1] was 69.3%; in [2], 66.3%; in assay [3] it was 86.8%; in assay [4], 44.9%; in [5], 86.7%; in assay [6], 65%. Moreover, the growth is 47.1% in assay [7]; 93.2% in assay [8]; 57.1% in assay [9]; 82.9% in [10]; 78.1% in [11]; 73.6% in assay [12]. The growth in assay [13] is 61.8%; in [14], 74.3%; in [15], 47.6%; in assay [17], 95.7%; in assay [16], 102%.
For `NNC(=O)C1CC2c3ccccc3C1c1ccccc12` (stereo unspecified), the growth in assay [1] is 90.1%; in [2], 102%; in assay [3] it was 99.4%; in [4], 106%; in [5] it was 112%; in assay [6] it was 110%. Also, the growth in assay [7] is 102%; in assay [8], 102%; in assay [9] it was 103%; in assay [10], 112%; in assay [11], 102%; in assay [12], 106%. In addition, the growth was 108% in [13]; 101% in assay [14]; 108% in [15]; 101% in assay [17]; 115% in [16].
As to `O=[N+]([O-])c1ccc(N/N=C\c2ccccc2[N+](=O)[O-])nc1`, the growth in assay [1] is 102%; in [2], 107%; in assay [3], 124%; in [4] it was 120%; in assay [5], 121%; in assay [6], 106%. Moreover, the growth in [7] is 109%; in [8], 97.7%; in assay [9], 108%; in [10], 107%; in assay [11], 101%; in [12], 107%. In addition, the growth in assay [13] was 107%; in assay [14], 88.8%; in [15], 102%; in assay [16], 104%.
In the case of `O=C(NN(C(=O)c1ccccc1)c1cccs1)c1ccccc1`, the growth in [1] is 94.4%; in [2], 120%; in assay [3], 105%; in assay [4], 106%; in [5], 102%; in assay [6] it was 102%. Also, the growth was 115% in assay [7]; 104% in [8]; 103% in assay [9]; 94.9% in assay [10]; 98% in assay [11]; 124% in [12]. For the same compound, the growth was 104% in [13], 110% in assay [14], 93.7% in assay [15] and 117% in [16].
As to `Cc1c(C(N)=O)sc2nc(SCC(=O)Nc3ccc(Cl)cc3)n(-c3ccccc3)c(=O)c12`, the growth in [1] is 112%; in [2] it was 118%; in [3], 93.9%; in assay [4], 101%; in [5], 105%; in [6], 20.6%. For the same compound, the growth in assay [7] was 131%; in assay [8], 348%; in assay [9] it was 97.2%; in [10] it was 91.1%; in [11], 69.1%; in [12] it was 112%. Also, the growth in assay [13] is 128%; in [14], 104%; in assay [15], 103%; in assay [17] it was 109%; in assay [16] it was 118%.
As to `Cc1cc(C(C)(C)c2cc(C)c(O)c(CN(C)C)c2)cc(CN(C)C)c1O`, the growth in [1] was 84.1%; in [2], 89.4%; in assay [3], 102%; in [4], 99.1%; in assay [5], 104%; in assay [6], 78.9%. The growth in [7] was 85.7%; in assay [8], 76.1%; in assay [9] it was 95.7%; in [10] it was 107%; in assay [11] it was 84.5%; in assay [12] it was 78.1%. Also, the growth was 92.7% in [13], 96.4% in assay [14], 55.1% in [15] and 101% in assay [16].
With `N#Cc1ccc(NC(=O)Nc2ccc(Oc3ccc(NC(=O)Nc4ccc(C#N)cc4)cc3)cc2)cc1`, the growth in assay [1] was -56.2% (active); in assay [2], 31%; in [3], 47.4%; in [4], 33.8%; in assay [5], 58.7%; in [6], -21.5% (active). In addition, the growth is 11.1% in [7]; 38.9% in [8]; 48.9% in assay [9]; 2.9% (active) in assay [10]; -15.5% (active) in [11]; 35.6% in [12]. Besides, the growth was 15.8% in [13], 20.5% in assay [14], 5.73% (active) in [15] and 9.37% (active) in assay [16].
For the compound `COc1ccc(-c2nnc(COc3ccc(NC(=O)Nc4cc(C(F)(F)F)cc(C(F)(F)F)c4)cc3F)o2)cc1`, the growth in assay [1] is -25.8% (active); in [2] it was 11.4%; in assay [3] it was 29%; in assay [4], 19.2%; in assay [5], 18.4%; in [6], 44.4%. Moreover, the growth in [7] was 2.67% (active); in assay [8], 16.8%; in assay [9], 10.6%; in assay [10], 20.4%; in [11], 15.5%; in [12] it was 7.29% (active). Further, the growth in assay [13] was 13.6%; in assay [14], 1.51% (active); in assay [15], 2.49% (active); in [17] it was 11.5%; in assay [16], 0.401% (active).
